PubChem BioAssay AID651956 (Broad Institute, 2012)
Potency and affinity values are given separately. Results filed as inconclusive are left out. The source made the active and inactive calls.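 How the source made its calls: active means in every test run, a fitted half-maximal concentration for signal decrease at or below twice the highest tested concentration; inconclusive means runs disagree, flat 30 to 70% decrease, or poor fit; inactive means the rest.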

test: miR-122 activators in hepatoma reporter cells, dose response, cell-based, Huh7 psiCHECK-miR122, Renilla luciferase, cherry-picked (AID 651956); settings: 48 h; series mostly up to 35 µM; activity change, negative = signal decrease: at the top concentration;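 further: Renilla luciferase from a miR-122 sensor reporter so lower signal means miR-122 activation; 0% = median neutral control wells and -100% = median positive control wells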

Activity change, negative = signal decrease, inactive:
O=C(NCCCN1CCCC1)c1ccc(CSCc2cccc(Cl)c2)o1 5.27%
COc1nnc(-c2ccc(N3CCOCC3)c(NC(=O)c3ccccc3)c2)c2ccccc12 60.5%
Cc1cnc(NC(=O)c2cc3c(C)nn(-c4ccccc4)c3s2)s1 -11.8%
CN1C(=O)c2cc(NC(=O)Nc3ccc(Cl)cc3)ccc2OC[C@H]2O[C@H](CC(=O)NCCN3CCCCC3)CC[C@H]21 -3.5% [at 30 µM]
COc1ccc(-c2ccc(C#N)c(OC(=O)c3c(Cl)cccc3Cl)n2)cc1 42.2%
CCCN(C[C@@H]1N[C@@H](CO)[C@H]1c1ccc(-c2cccnc2)cc1)C(C)=O -34.4%
COCC(=O)N1[C@H](CO)[C@@H](c2ccccc2)[C@H]1CNC(=O)c1ccccn1 15.5%
CN1C(=O)c2cc(NC(=O)Cc3ccccc3)ccc2OC[C@@H]2O[C@@H](CC(=O)O)CC[C@H]21 45.6%
CN1C(=O)c2cc(NC(=O)c3ccno3)ccc2OC[C@H]2O[C@@H](CC(=O)NCC3CC3)CC[C@@H]21 -30.3%
CCC(=O)N1[C@H](CO)[C@H]2c3ccccc3N(C(=O)CC(F)(F)F)C[C@H]21 -34.8%
O=C(COc1ccccc1F)N1CCc2ccccc2C1 42.4%
CCNC(=O)C[C@H]1CC[C@H]2[C@H](COc3ccc(NS(C)(=O)=O)cc3C(=O)N2C)O1 -8.52%
CN1C(=O)c2cc(NC(=O)c3cccc(F)c3)ccc2OC[C@H]2O[C@H](CC(=O)NC3CCC3)CC[C@@H]21 -4.17%
CN1C(=O)c2cc(NC(=O)Cc3ccccc3)ccc2OC[C@H]2O[C@@H](CC(=O)NCc3ccc(Cl)cc3)CC[C@@H]21 119%
O=C(c1cccnc1)N1C[C@H]2[C@@H](c3ccccc31)[C@H](CO)N2C(=O)Nc1ccccc1 -24.8%
CCN(C[C@H]1N[C@@H](CO)[C@@H]1c1ccc(C2=CCCC2)cc1)C(=O)c1ccncc1 -9.09%
CN(C[C@H]1N[C@@H](CO)[C@@H]1c1ccc(C2=CCCC2)cc1)C(=O)c1ccccn1 209%
O=C(COC(=O)c1ccccc1)Nc1cc(Cl)ccc1Oc1ccccc1 -24.7%
C[C@H]1CN([C@@H](C)CO)S(=O)(=O)c2ccc(C3=CCCC3)cc2O[C@H]1CN(C)Cc1cccnc1 8.03%
CN1C(=O)c2cc(NC(=O)c3ccc4c(c3)OCO4)ccc2OC[C@H]2O[C@@H](CC(=O)O)CC[C@@H]21 -34%
O=C(NCC(c1cccnc1)N1CCOCC1)NC1CCCCC1 (stereo not drawn) -10.8%
CN(C)CCCNC(=O)C[C@H]1CC[C@H]2[C@H](COc3ccc(NC(=O)c4cccc(F)c4)cc3C(=O)N2C)O1 55.7%
CC(C)CC#Cc1ccc([C@H]2[C@@H](CO)N3CCCCN(S(=O)(=O)Cc4ccccc4)C[C@H]23)cc1 -137%
COc1ccc(N2CCc3c(C)nc4c(OC)cc(OC)cc4c32)c(OC)c1 -90%
Cc1cc(C(=O)Nc2ccc3c(c2)C(=O)N(C)[C@H]2CC[C@@H](CC(=O)N[C@@H](C)c4ccccc4)O[C@H]2CO3)no1 108%
O=C(Nc1ccc(F)cc1)N1C[C@H]2[C@@H](c3ccccc31)[C@H](CO)N2C(=O)c1ccncc1 -5.52%
CCN(C[C@H]1N[C@H](CO)[C@H]1c1ccc(C2=CCCC2)cc1)C(=O)c1cccnc1 60.6%
CCOc1cc(C(=O)NC(C)COC)cc(OCC)c1OCC (stereo not drawn) -21.1%
CCCNC(=O)Nc1ccc2c(c1)C(=O)N(C)[C@@H]1CC[C@@H](CC(=O)NCC3CCCCC3)O[C@@H]1CO2 128%
N#Cc1c(N)nc2c(c1-c1cccs1)CCCC2 42.8%
COc1ccc(-c2c(C(C)=O)c(C)nc3sc4c(c23)NC(c2ccccc2)NC4=O)cc1 (stereo not drawn) -2.67%
Cc1cc(C(=O)Nc2ccc3c(c2)C(=O)N(C)[C@H]2CC[C@H](CC(=O)N[C@@H](C)c4ccccc4)O[C@H]2CO3)no1 4.71%
C/C=C/c1ccc([C@@H]2[C@@H](CO)N[C@@H]2CN(C(=O)C2CCCC2)C(C)C)cc1 72.6%
COc1cccc(S(=O)(=O)N(C)C[C@@H]2Oc3cc(C4=CCCCC4)ccc3S(=O)(=O)N([C@H](C)CO)C[C@@H]2C)c1 258%
CN1C(=O)c2cc(NC(=O)c3cccc(F)c3)ccc2OC[C@@H]2O[C@@H](CC(=O)O)CC[C@H]21 28.9% [at 30 µM]
N=c1c2c(-c3ccccc3)c(-c3ccccc3)n(Cc3ccccc3)c2ncn1CCCO 45.8%
COCC(=O)Nc1ccc2c(c1)C(=O)N(C)[C@@H]1CC[C@H](CC(=O)NCCCN(C)C)O[C@H]1CO2 -2.91%
C/C=C/c1ccc([C@H]2[C@H](CO)N[C@H]2CN(C)S(=O)(=O)c2ccccc2)cc1 -26.8%
